Compound activity as filed in PubChem BioAssay.
Hits are enriched below; roughly 12% of the tested compounds scored in any of these assays.
Lmaj promast: inhibitors of Leishmania major promastigote growth; Leishmania major promastigotes, resazurin fluorescence viability; hit rate 9% among 200,000; AID 1063; inhibition, % at 10 µM; in the data active = inhibition above about 50%;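 also: promastigotes grown with compound for 44 hours at 28 °C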
WT yeast gro inh: growth inhibition of WT yeast, mitochondrial fusion screen. mitochondrial fusion phenotypic screen, WT strain. inhibition, % at 10 µM. hit rate 2.1% among 190,000. AID 1362; in the data active = inhibition above about 58%; tested in S. cerevisiae
Arbovirus anti: blocks arbovirus infection | hit rate 0.37% among 200,000 | AID 1251 | arbovirus infection cell-based antiviral screen | inhibition, % at 10 µM; in the data active = inhibition above about 30%
CHOP inh: inhibitors of CHOP induction in ER stress response. CHO-K1 CHOP-promoter luciferase, tunicamycin-induced, 15-18 h. inhibition, % at 10 µM. hit rate 3.8% among 220,000;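 active = compounds that reduced the stress-induced luciferase reporter signal by more than about 70% of percent inhibition, limit read from the data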;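 also: 0% = tunicamycin plus vehicle and 100% = wells without tunicamycin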
Numbers without * were called inactive; / = no result shown; ! = not active in a repeat.

SMILES	Lmaj promast	WT yeast gro inh	Arbovirus anti	CHOP inh
CCCCOC(=O)CSC1=C(C#N)C(c2ccc3c(c2)OCO3)CC(=O)N1 (configuration not stated)	20	19	-9	36
Cc1nn(-c2ccccc2)c(N)c1C1(O)C(=O)Nc2ccccc21 (configuration not stated)	/	/	/	10
CN1C(=O)/C(=C/C=C2\SCCN2C)SC1=S	-6	-9	-3	17
O=C(NCC1CCCO1)C1CCC(=O)N1Cc1ccccc1Cl (configuration not stated)	-1	91*	6	-14
O=c1[nH]c(=O)n(Cc2ccco2)c2c1C(C(F)(F)F)(C(F)(F)F)N=C(Cc1ccccc1)N2	10	62*	-5	18
CCOc1cccc(-c2nn(-c3ccccc3)cc2/C=C(/C#N)C(=O)NCCCn2ccnc2)c1	100*	60*	-39	95*
Cc1c(C(=O)NCc2cccnc2)sc2nc(-c3ccccc3)cn12	/	10	-23	/
O=C(CN1C(=O)COc2ccccc21)NCCCN1CCN(Cc2ccccc2)CC1	3	12	2	-6
CCC(=O)N1c2ccc(S(=O)(=O)CCC(=O)NC3CCCC3)cc2CC1C (configuration not stated)	-3	-11	10	30
O=C1c2ccccc2C(=Nc2ccccc2)C1c1cccc(Br)c1 (configuration not stated)	-1	-9	3	72*
Cc1cccc(OCCOC(=O)Nc2ccccc2)c1	-8	-5	8	19
CCc1cc(C(=O)O)c(NC(=O)/C=C/c2ccc(OC)c(OC)c2)s1	-11	-18	71*	9
COc1cccc(C(=O)NC(=S)N2CCN(c3ccc(C(F)(F)F)cc3[N+](=O)[O-])CC2)c1	51*	-7	-3	34
Nc1ccccc1-c1nnc(-c2ccccc2N)n1N	-5	-24	2	-7
COc1ccccc1C(=O)C1CCCN(C(=O)c2cc(CC(C)C)nc(C)n2)C1 (configuration not stated)	0	2	6	3
O=C(/C=C/c1ccccc1)N1CCC(Cc2ccccc2)CC1	-4	3	7	60
O=C1C(C=NCc2ccncc2)=C(O)c2ccccc21	-8	-2	2	52
CNc1oc(-c2ccc(Cl)cc2)nc1P(=O)(c1ccccc1)c1ccccc1	44	62*	-40	71*
O=C(NCc1ccccn1)C(=O)Nc1nc(C23CC4CC(CC(C4)C2)C3)cs1	68*	71*	-33	71*
C=CC[n+]1c(-c2ccc(Cl)cc2Cl)csc1Nc1ccc(NC(C)=O)cc1	53*	86*	-30	52
CCc1c(C)nc2cc(-c3cc(OC)cc(OC)c3)nn2c1N1CCN(CCN2CCOCC2)CC1	88*	7	-18	25
CCOC(=O)CSC1=C(C#N)C(c2ccc(OC)cc2)C2=C(CC(C)(C)CC2=O)N1 (configuration not stated)	4	24	1	-18
CC1(c2nnc(-c3ccncc3)o2)CC(c2ccc(F)cc2)=NO1 (configuration not stated)	/	/	/	3
CCOC(=O)C(CCCCOc1cccc(CC)c1)C(=O)OCC	45	9	-2	71*
CCC(CO)NCc1cc(OC)c(OCC(=O)NCCc2ccccc2)cc1Br (configuration not stated)	97*	-11	0	27
SMILES	Lmaj promast	WT yeast gro inh	Arbovirus anti	CHOP inh
N#Cc1cc2nc(O)c(O)nc2cc1[N+](=O)[O-]	/	/	/	-1
N/C(=N\c1nc2c(c(=O)[nH]1)CCCC2)Nc1ccccc1	7	27	-6	-7
CC(=O)c1ccc(OCC(O)CN2CCN(CC(O)COc3ccc(C(C)=O)cc3)CC2)cc1 (configuration not stated)	-8	16	-9	0
c1ccc2nc(-c3ccc(N4CCOCC4)cc3)ccc2c1	-7	-16	-9	90*
O=C(NCc1ccccc1)c1cccc(NS(=O)(=O)c2cccc3cccnc23)c1	54*	-10	3	10
CCN(CC)S(=O)(=O)c1ccc(N=NC2=C(O)CCCC2=O)cc1	-7	5	-3	-12
O=C(Nc1ccc(C(=O)OC[C@@H]2CCCN3CCCC[C@H]23)cc1)c1cccc(Br)c1	68*	12	-12	-11
CCCCOC(=O)c1nc(Cl)c(Cl)c(N)c1Cl	11	-7	1	6
Cc1ccc(C)c(NC(=O)c2nc(-c3ccccc3)n(-c3ccccc3)n2)c1	35	18	-14	-10
COc1ccc(C2N(S(=O)(=O)c3ccccc3)CCN2S(=O)(=O)c2ccc(C)cc2)cc1 (configuration not stated)	100*	12	3	14
Cc1ccccc1OCC(=O)NC(=S)Nc1ccc(S(=O)(=O)NC2CCCCC2)cc1	-7	21	-14	77*
COc1cccc(Oc2cn[nH]c2-c2ccc(OC)cc2O)c1	32	26	-9	84*
CC(NC(=O)CCSc1nc(-c2ccc3c(c2)OCO3)cc(C(F)(F)F)n1)c1ccccc1 (configuration not stated)	62*	11	-3	-16
CC1CC(C)CN(c2ccc(-n3cnnn3)cc2[N+](=O)[O-])C1 (configuration not stated)	11	21	-6	74*
CCOC(=O)c1c(C)n(C)c2cc(-c3ccc(C)cc3)c(O)cc12	3	-11	3	81*
COc1cc2c(cc1NC(=O)CN1C(=O)NC3(CCc4ccccc43)C1=O)oc1ccccc12 (configuration not stated)	18	66*	-7	79*
CCOC(=O)c1c(C)[nH]c(C2=NNC(=Nc3cccc(Cl)c3)SC2)c1C	39	63*	-24	59
CC(=O)c1sc(NC(=O)COc2ccc(Cl)cc2C)nc1C	/	/	/	-28
COc1cc(-c2nc(C)c(C(C)=O)n2O)ccc1OCC(=O)Nc1ccc(Cl)cc1	-9	46	-6	9
COc1ccccc1N1CCN(C(=O)Nc2cccc(Cl)c2)CC1	78*	-9	-5	23
CCOC(=O)N1CCN(S(=O)(=O)c2ccc(C(=O)Nc3nc4c(s3)CC(C)CC4)cc2)CC1 (configuration not stated)	12	-29	-19	93*
COc1ccccc1-n1cnc2sc(-c3ccccc3)cc2c1=O	-5	75*	10	12
Cc1ccc(NC(=S)Nc2ccc3nc(-c4ccccn4)c(-c4ccccn4)nc3c2)cc1C	72*	25	7	-4
CCCOc1ccc(-c2cnc(N)s2)cc1	3	22	1	-4
C[N+]1(CC(=O)Nc2ccc(F)cc2)CCN(C(=O)c2ccco2)CC1	-6	67*	5	-14
SMILES	Lmaj promast	WT yeast gro inh	Arbovirus anti	CHOP inh
Cc1cc(C)c(CN2CCC(CO)(CCOc3ccccc3)CC2)cc1C	60*	15	-13	21
CCOc1cc(/C=N/NC(=O)c2cccc([N+](=O)[O-])c2)ccc1OS(=O)(=O)c1ccccc1	78*	-3	-10	25
COc1cccc(N/C(SCc2cccc([N+](=O)[O-])c2)=C(/C#N)C(N)=O)c1	94*	8	-20	37
COc1cc(S(=O)(=O)N2CCN(Cc3ccc4c(c3)OCO4)CC2)c(C)cc1C	0	30	8	65
CC(C)(C)c1ccc(C(=O)Nc2ccc(Cl)cc2)cc1	1	0	7	6
CC(C)Cn1c(SCc2nc3ccccc3c(=O)[nH]2)nc2ccccc2c1=O	7	-17	-17	82*
O=C(N/N=C\c1cc(Cl)ccc1O)c1ccc(S(=O)(=O)N2CCCCC2)cc1	98*	11	-35	81*
CC(C)(C)c1ccc(C2C(C#N)=C(N)Oc3n[nH]c(-c4cccnc4)c32)cc1 (configuration not stated)	/	/	/	76*
CCN1CCN(C(=O)C2c3cc(OC)c(OC)cc3C(=O)N(C)C2c2ccc(SC)cc2)CC1 (configuration not stated)	76*	2	4	-25
Nc1ccc2nc(CCCO)[nH]c2c1	/	/	/	-21
O=C1CC(=O)N(Cc2ccco2)C(=O)N1	-8	-1	34*	-1
O=C(C1CC12CCCC2)N1CCC(CO)(Cc2ccccc2Cl)CC1 (configuration not stated)	-5	18	-9	36
Cn1nc(Cc2n[nH]c(=S)n2C)c2ccccc2c1=O	/	/	/	-10
O=C(c1ccccc1)c1nn(-c2ccc(Cl)cc2)cc1C(=O)c1cc2ccccc2oc1=O	40	-2	-19	5
